In PubChem BioAssay (NCI) one finds growth data, which are given here for 14 compounds.

This is part of a sample that, as a whole, favours compounds with a hit. Of some 83,000 tested, about 20% had one in any assay.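 The endpoint reported here, percent growth, reads 100 for growth as untreated, 0 for no net growth and -100 for all cells dead.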 Calls of active or inactive are those of the source. Rule for the calls: active = growth percent below 10; inactive = the rest.

For the assay, the system named is MDA-MB-468 breast. The experiment in a line: NCI-60 one-dose screen, 48 h (100 = growth as untreated, 0 = no growth, -100 = all killed). Particulars: 10 µM unless noted.
As to `OC(c1cc2c(Cl)cc(Cl)cc2c2cc(C(F)(F)F)ccc12)C1CCCCN1` (centres undefined), the growth was -89.1% (active). In the case of `C#C[C@@]1(O)[C@@H](CO)O[C@@H](n2cc(-c3ccco3)c3c(N)ncnc32)[C@@H]1O`, the growth was 49.5% (inactive).

Turning to `CC(C)(C)c1ccc(C(=O)Nc2sc3c(c2C(N)=O)CCC(O)C3)cc1` (centres undefined), the growth was 32.3% (inactive). Then `O=C1c2c(c3c4ccc(Br)cc4oc3c3[nH]c4ccccc4c23)C(=O)N1CCO`, with 46.5% (inactive); and `CCc1ccc(-c2ccc(Nc3ccccc3)nn2)cc1S(N)(=O)=O`, with 34.4% (inactive). For `C=C1C(=O)O[C@H]2[C@H]1CC/C(COC(=O)c1cccnc1)=C\CC[C@@]1(C)O[C@@H]21`, the growth was 17.6% (inactive). Then `COc1ccc(-c2c(-c3nc4ccc(N5CCOCC5)cc4[nH]3)[nH]c(C)c2C(C)=O)cc1`, with 23.1% (inactive); and `O=C(CN1CCOCC1)Nc1nc(-c2cc3ccccc3oc2=O)cs1`, with 107% (inactive); and `OCC1OC(OC2C(O)C(CO)OC2(CO)OC2OC(CO)C(O)C(O)C2O)C(O)C(O)C1O` (centres undefined), with 112% (inactive). Consider `COc1ccc(Cn2cc3c(c2-c2ccccc2)CCc2cncnc2-3)cc1`, for which the growth was 32.5% (inactive). To `CN1CCN(Cc2ccc(NC(=O)c3cncc(C#Cc4cnc(N)cc4C#N)c3)cc2C(F)(F)F)CC1` belongs -4.22% (active). Take `COc1ccc(C2C3=C(COC3=O)N(CCO)c3cc4c(cc32)OCCO4)cc1OC` (centres undefined): the growth is -32.1% (active). Then `O=c1c2ccccc2nc(COc2ccccc2)n1/N=C/C=C/c1ccccc1`, with 89.1% (inactive). Then `COc1cc(-c2c3c(c(Br)n2Cc2ccccc2)-c2nc(N)sc2CC3)cc(OC)c1OC`, with 73.4% (inactive).
